# Test results reported in publication PMC4336329 (PLoS ONE, 2015).
# Out of some 310,000 compounds screened, about 14,000 (4.5%) showed an effect of 50% or more. The effect is printed as a negative number. The entries come from a sample that favours strong results as a whole.
# Target: human ether-à-go-go-related gene (hERG) potassium channel (human, UniProt Q12809)
# Test: primary screen, population patch clamp on CHO cells stably expressing hERG; higher = less effect of the substance
# 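Further: peak tail current of the secondary pulse compared with the same well before compound.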
# Sequence of human ether-à-go-go-related gene (hERG) potassium channel (Q12809 whole entry, looked up): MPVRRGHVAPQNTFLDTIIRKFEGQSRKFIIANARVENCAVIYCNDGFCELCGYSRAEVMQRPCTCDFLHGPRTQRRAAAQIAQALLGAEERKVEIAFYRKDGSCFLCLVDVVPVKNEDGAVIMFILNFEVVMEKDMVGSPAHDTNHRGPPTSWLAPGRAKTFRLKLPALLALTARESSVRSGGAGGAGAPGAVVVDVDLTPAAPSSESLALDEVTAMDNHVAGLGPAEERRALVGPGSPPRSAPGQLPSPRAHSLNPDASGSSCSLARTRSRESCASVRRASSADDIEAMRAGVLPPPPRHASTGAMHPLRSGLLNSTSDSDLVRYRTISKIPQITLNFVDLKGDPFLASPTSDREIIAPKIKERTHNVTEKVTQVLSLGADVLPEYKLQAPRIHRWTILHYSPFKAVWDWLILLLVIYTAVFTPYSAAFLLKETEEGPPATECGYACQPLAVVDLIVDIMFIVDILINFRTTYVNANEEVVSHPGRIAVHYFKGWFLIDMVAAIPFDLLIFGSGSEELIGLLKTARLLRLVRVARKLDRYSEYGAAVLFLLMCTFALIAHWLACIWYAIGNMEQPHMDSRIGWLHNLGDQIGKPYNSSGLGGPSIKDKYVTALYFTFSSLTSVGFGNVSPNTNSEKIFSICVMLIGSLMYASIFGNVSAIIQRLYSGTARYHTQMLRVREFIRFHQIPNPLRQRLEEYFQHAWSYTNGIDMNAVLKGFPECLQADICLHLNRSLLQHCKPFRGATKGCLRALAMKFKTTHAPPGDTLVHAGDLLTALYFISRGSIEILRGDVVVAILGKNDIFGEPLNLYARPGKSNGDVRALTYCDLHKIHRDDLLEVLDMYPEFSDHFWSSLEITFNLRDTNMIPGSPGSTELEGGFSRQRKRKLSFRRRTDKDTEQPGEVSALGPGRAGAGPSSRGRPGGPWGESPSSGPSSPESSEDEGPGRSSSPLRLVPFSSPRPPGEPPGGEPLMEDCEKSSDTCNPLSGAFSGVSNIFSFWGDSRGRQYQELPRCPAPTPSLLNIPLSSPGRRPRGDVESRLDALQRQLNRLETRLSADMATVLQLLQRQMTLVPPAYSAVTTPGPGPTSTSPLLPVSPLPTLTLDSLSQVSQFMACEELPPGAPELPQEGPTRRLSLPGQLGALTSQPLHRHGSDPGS
row,SMILES,"hERG current change (%, negative = inhibition) at 10uM [%]"
1,COc1ccc2oc(=O)c(C(=O)N3CCCc4ccccc43)cc2c1,-63.1
2,CC(=O)c1c(C)oc2ccc(OCc3ccccc3)cc12,0.181
3,COc1ccc([C@H]2/C=C\CN(C(=O)CC(C)(C)C)[C@@H](C)C(=O)N2Cc2ccc(F)cc2)cc1,-17.4
4,Cc1ccc(NC(=O)/C(=C\c2ccc([N+](=O)[O-])cc2)NC(=O)c2ccccc2)cc1,-38.6
5,Cc1cc(N2CCOCC2)nc2ccc(NC(=S)N3CCN(Cc4ccccc4)CC3)cc12,-33.6
6,Cc1cc(C)nc(N/N=C/c2ccc([N+](=O)[O-])o2)n1,2.14
7,Cc1cccc(C2N(c3ccc(F)cc3)C(=O)C3CCCN32)c1 (stereo not shown),-12.3
8,COc1ccc(C(=O)N/N=C/c2ccc(OC)c(COc3ccc(F)cc3)c2)cc1,-35.2
9,O=C(COC(=O)C1CC1)Nc1ncc(Cl)cc1Cl,8.23
10,Cc1nnc2n1N=C(c1ccc(F)cc1F)CS2,-3.32
11,C/C=C/c1cc(CN2CCN(c3ccccc3)CC2)c(O)c(OC)c1,-32
12,Cc1cc(C)cc(-n2nnc(C(=O)NCc3ccco3)c2N)c1,-29.8
13,Cc1ccc(/C=C2\SC(=S)N(CCC(=O)NNS(=O)(=O)c3ccc(C)cc3)C2=O)cc1,28.8
14,COc1ccccc1/C=C/CN1CCC(Oc2ccc(C(=O)N3CCCCC3)cc2)CC1,-44.6
15,CCN1CCN(C(c2cccs2)C(C)NC(=S)Nc2cccc(C)c2C)CC1 (stereo not shown),-72.9
16,Cc1c(C(=O)NCC2CCCO2)oc2ccc3c(c12)C(=O)CC(C)(C)O3 (stereo not shown),2.71
17,CCOC(=O)N1CCC(Nc2c(OCC)c(=O)c2=O)CC1,3.96
18,CC(=O)Nc1ccc(S(=O)(=O)NCCC(=O)Nc2ccc(C)c(F)c2)cc1,-0.433
19,O=c1[nH]nc(C(F)(F)F)c2nnn(Cc3ccccc3Cl)c12,14.1
20,CCc1cccc2c(C(=O)COC(=O)c3cnc(C)cn3)c[nH]c12,2.87
21,CC(C)(O)CCc1c(-c2ccc(O)cc2O)oc2c3c(cc(O)c2c1=O)OC(C)(C)C=C3,13.7

row,SMILES,"hERG current change (%, negative = inhibition) at 10uM [%]"
1,CCOC(=O)N1CCN(Cc2nc(N)nc(Nc3ccccc3C)n2)CC1,-14.9
2,CS(=O)(=O)c1ccc(C(=O)OCC(=O)NC2CCS(=O)(=O)C2)cc1[N+](=O)[O-] (stereo not shown),10.3
3,CCOc1ccc(S(=O)(=O)N2CCC(C(=O)NC3CCCCC3)CC2)cc1,18.3
4,Cc1c(OC(C(=O)O)c2ccccc2)ccc2c1oc(=O)c1ccccc12 (stereo not shown),17.3
5,CN(C1CCCCC1)S(=O)(=O)c1cccc(C(=O)OCC(=O)NC2CCCc3ccccc32)c1 (stereo not shown),-13.9
6,CN(C)S(=O)(=O)c1cccc(C(=O)NCc2ccco2)c1,10.7
7,O=C(OCC#CCSc1nnc(-c2cccc3ccccc23)o1)c1ccco1,-2.9
8,COC(=O)c1cc(S(=O)(=O)NCC2CCN(Cc3ccccc3F)CC2)c[nH]1,-21.4
9,O=c1[nH]c2ccc(Br)cc2c(-c2ccccc2)c1N1CCOCC1,7.5
10,CCCCc1c(O)nc(SCC(=O)N2CCOCC2)n(-c2ccccc2OC)c1=O,7.27
11,CCN(Cc1ccccc1)C(=O)CCc1nnc(CCCc2ccccc2)o1,21.1
12,O=C(c1ccco1)N1CCN(Cc2cc(=O)c(OCc3c(F)cccc3Cl)co2)CC1,-58
13,O=C(CN1CCN(c2ccc(C(F)(F)F)cn2)CC1)Nc1ccc2c(c1)OCO2,-14
14,O=C(NCCCN1CCCC1)c1ccc2c(Cl)c3c(nc2c1)CCCC3,-50.1
15,CC(=O)c1cc(F)ccc1OCC(=O)N1CCN(c2ccc(F)cc2)CC1,-58.2
16,CCN1CCN(S(=O)(=O)c2cc(C(=O)O)ccc2Cl)CC1.Cl,-3.34
17,COc1ccc2cc(OCC(=O)NNC(=O)Nc3ccc(C(C)=O)cc3)ccc2c1,9.54
18,O=C(Cc1ccccc1)NNc1c2ccccc2nc2ccccc12,12.3
19,O=C(Cc1ccc(Cl)c(Cl)c1)N/N=C/c1cccnc1,-40
20,Cc1nc(N2CCN(c3ccccn3)CC2)c2c(C)c(C(=O)Nc3c(F)cc(F)cc3Br)sc2n1,-14.4
21,O=C(Nc1ccccc1)C1=C[C@H](c2csc3ccccc23)C[C@H](OCCCCO)O1,-5.71

row,SMILES,"hERG current change (%, negative = inhibition) at 10uM [%]"
1,COc1ccccc1NS(=O)(=O)c1ccc(C)c(C(=O)NCC2(N(C)C)CCCCC2)c1,-42.9
2,O=C(c1ccco1)N1CCN(c2cccc(Cl)c2)CC1,-11.5
3,CN(c1ccc(C(=O)NCc2cccnc2)cc1)S(=O)(=O)c1ccc(Cl)cc1,-15.8
4,CC(=O)c1c(N)n(C)c(=O)n(C)c1=O,-4.24
5,Cc1nc2scc(C)n2c(=O)c1S(=O)(=O)NCC1CCN(Cc2ccc(Cl)cc2)CC1,-50.1
6,CC(=O)c1ccc(NC(=O)CSc2nnc(-c3ccncc3)n2C2CC2)cc1,-5.46
7,CCN1CCN(C(c2cccnc2)c2c(NC(=O)c3ccco3)sc(C)c2C)CC1 (stereo not shown),-58.4
8,CCCNC(=O)c1ccc(N2CC3CC(C2)c2cccc(=O)n2C3)c(NC(=O)Nc2ccc(CC)cc2)c1 (stereo not shown),-78.7
9,Cc1cccn2c(=O)c3cc(C(=O)NCC4CCCO4)c(=N)n(Cc4ccc(F)cc4)c3nc12 (stereo not shown),-75.7
10,CCc1ccc(N2CCN(CCNC(=O)Nc3ccccc3)CC2)cc1,-21.1
11,O=C(NCC(=O)N1CCN(S(=O)(=O)c2ccccc2)CC1)c1ccc2ccccc2c1,-53.5
12,CC(O)c1nc2ccccc2n1Cc1ccc([N+](=O)[O-])cc1 (stereo not shown),-73.4
13,CN(C)S(=O)(=O)c1cc(C(=O)OCCn2cnc3c2c(=O)n(C)c(=O)n3C)ccc1Cl,-39.7
14,CCN(CC)CCCNC(=O)Cn1nc(-c2ccccc2)ccc1=O,-24.4
15,Clc1nc(CN2CCCCC2)nc2sc3c(c12)CCC3,-33.6
16,Br.COc1c2c(cc3c1OCO3)CCN(C)C2,0.899
17,CC(=O)NCC(=O)N1CCCC(C(=O)c2ccc(Oc3ccccc3)cc2)C1 (stereo not shown),-23.2
18,CCC(C)[C@H](NC(=O)N1CCC(Cc2ccccc2)CC1)C(=O)O (stereo partly shown),15.2
19,COCCN1Cc2cccc(C(=O)Nc3ccc(S(=O)(=O)N4CCCCC4)cc3)c2C1=O,-4.49
